# Reference: PubChem BioAssay
# “And” between values parts separate entries of the source, which are not always exact repeats. Equal values may be shown once. Results filed as inconclusive are left out. Some structures have more than one record in an assay (separate samples or runs), and their calls can disagree. The source made the active and inactive calls. Cut-off read from the data, not from the text of the source, unless noted: active = inhibition above about 80%; inactive = the rest.
# Tests used:
# [1] = viability loss in pontine glioma line – cell-based, SU-DIPG-XVII, MIPE5.0, CellTiter-Glo, qHTS, dose response (AID 1347060; cut-off not given, nearly all actives have AC50 up to about 26 µM;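 for AC50: cells exposed to compound for 48 hours before viability readout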); settings: CellTiter-Glo ATP luminescence
# [2] = viability loss in pontine glioma line – cell-based, SU-DIPG-XIII, MIPE4.0, CellTiter-Glo, qHTS, dose response (AID 1347061; cut-off not given, nearly all actives have AC50 up to about 37 µM;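 note: cells exposed to compound for 48 hours before readout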); settings: CellTiter-Glo ATP luminescence
# [3] = viability loss in pontine glioma line – cell-based, JHH-DIPG-1, MIPE4.0, CellTiter-Glo, qHTS, dose response (AID 1347062; cut-off not given, nearly all actives have AC50 up to about 27 µM;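 for AC50: cells exposed to compound for two days before readout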); settings: JHH-DIPG-1 viability, CellTiter-Glo ATP luminescence
# [4] = viability loss in pontine glioma line – cell-based, SU-DIPG-XIII, MIPE5.0, CellTiter-Glo, qHTS, dose response (AID 1347064; cut-off not given, nearly all actives have AC50 up to about 23 µM;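 for AC50: cells exposed to compound for 48 hours before the viability read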); settings: CellTiter-Glo ATP luminescence
# [5] = viability loss in pontine glioma line – cell-based, SU-DIPG-XXV, MIPE5.0, CellTiter-Glo, qHTS, dose response (AID 1347065; cut-off not given, nearly all actives have AC50 up to about 26 µM;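 note: cells exposed to compound for 48 hours before ATP readout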); settings: CellTiter-Glo ATP luminescence
# [6] = growth inhibition of DIPG cells – cell-based, MIPE4.0 library, CellTiter-Glo luminescence, qHTS (AID 1347066; cut-off not given, nearly all actives have AC50 up to about 30 µM;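 note: cells exposed to compound for 48 hours before readout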); settings: SU-DIPG-VI viability, CellTiter-Glo ATP luminescence
# [7] = JHH-DIPG-1 glioma cell viability, MIPE5.0 library, CellTiter-Glo luminescence, qHTS (AID 1347067; cut-off not given, nearly all actives have AC50 up to about 26 µM;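 note: cells exposed to compound for 48 hours before readout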); settings: JHH-DIPG-1 glioma viability, CellTiter-Glo ATP luminescence
# [8] = growth inhibition of DIPG cells – cell-based, MIPE5.0 library, qHTS (AID 1347068; cut-off not given, nearly all actives have IC50 up to about 30 µM;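 for IC50: cells exposed to compound for 48 hours before viability readout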); settings: SU-DIPG-XXV viability
# [9] = viability loss with induced miR-34 in A549 – imaging, A549 dox-inducible miR-34, nuclei and caspase counts, primary screen (AID 1347080;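 active = compounds whose cell count with miR-34 switched on is under 0.7 times the count with it off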); settings: A549 miR-34 inducible, Hoechst nuclei count, 48 h
# [10] = MELAS cybrid and Rieske KO viability enhancers – cell-based, MELAS cybrids, Rieske KO mouse fibroblasts, CellTiter-Glo, primary screen (AID 1508586;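 active = mean z-score across replicates of 1.96 or higher in either the MELAS or the Rieske mutant cell line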;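 note: z relative to plate mean and SD of compound and empty wells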); settings: low glucose
# [11] = growth inhibition, single agent or in combination, cell-based, chromothripsis tumors, cisplatin or BGB combos (AID 1671449); settings: LFS_MB_P medulloblastoma cells;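 note: cells exposed for 96 hours; 0% = vehicle DMSO and 100% = killing by high DMSO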
# [12] = growth inhibition, single agent and combos, cell-based, chromothripsis tumors, cisplatin or BGB combos (AID 1671450); settings: HDN33 neuroblastoma cells, stronger effect = higher value;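 note: cells exposed to compound for four days; 0% = vehicle DMSO and 100% = cell killing by high DMSO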
# [13] = growth inhibition, single agents and combos, ICB984, cell-based, cisplatin or BGB combos, synergistic combos for chromothripsis tumors (AID 1671451; call rule not given here;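 note: cells exposed for 96 hours before readout; 0% = vehicle DMSO and 100% = killing by high DMSO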); settings: ICB984 medulloblastoma cells, drug combinations, stronger effect = higher value
# [14] = growth inhibition, single agents and combos, HTB85, cell-based, BGB or cisplatin IC20 combos, synergistic combos for chromothripsis tumors (AID 1671453); settings: HTB85 osteosarcoma cells, drug combinations, stronger effect = higher value;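 note: cells exposed for 96 hours before readout; 0% = vehicle DMSO and 100% = high DMSO killing control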
# [15] = growth inhibition, MDA-MB-436, cell-based, BGB or cisplatin combos, synergistic combos for chromothripsis tumors (AID 1671458; call rule not given here;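 note: cells exposed for 96 hours; 0% = vehicle DMSO and 100% = killing by high DMSO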); settings: MDA-MB-436 breast carcinoma growth inhibition, drug combinations, stronger effect = higher value
# [16] = BT084 cell growth, single and combined drugs, ICGC_MB145, cisplatin and BGB IC40 combos (AID 1671461); settings: BT084 medulloblastoma cells, drug combinations, stronger effect = higher value;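 note: cells exposed to drugs for 96 hours; 0% = vehicle DMSO and 100% = high DMSO full killing control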
# [17] = RCMB18 cell growth, single agent and combined, cisplatin and BGB IC40 combos (AID 1671462); settings: RCMB18 medulloblastoma cells, stronger effect = higher value;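 note: cells exposed to compound for four days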
# [18] = viability loss in pontine glioma line – cell-based, SU-DIPG-IV, MIPE4.0, CellTiter-Glo, qHTS, dose response (AID 1347063; cut-off not given, nearly all actives have AC50 up to about 30 µM;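 note: compound exposure lasted 48 hours before the viability readout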); settings: CellTiter-Glo ATP luminescence
compound,measurement,setting,value
COc1ccc(-c2nc(N3CCOCC3)c3sc(CN(C)c4ncc(C(=O)NO)cn4)cc3n2)cn1,AC50,[1],23.5 nM (active)
same,AC50,[2],37.2 nM (active)
same,AC50,[3],13.2 nM (active)
same,AC50,[4],26.3 nM (active)
same,AC50,[5],14.8 nM (active)
same,AC50,[6],2.63 nM (active)
same,AC50,[7],6.62 nM (active)
same,IC50,[8],295 nM (active)
same,fold change,"[9]; stronger effect = lower value, cell number ratio, induced over uninduced",1.02 (inactive)
same,fold change,[9]; measured here: relative caspase fold change +Dox/-Dox,0.447
same,cell count,"[9]; measured here: total cells with miR-34 induction, stronger effect = lower value",1250
same,cell count,[9]; measured here: total cells without miR-34 induction,1230
same,z-score,"[10]; MELAS cybrid survival, CellTiter-Glo 48 h, stronger effect = higher value",-0.053 (inactive)
same,z-score,"[10]; Rieske KO mouse fibroblast survival, CellTiter-Glo 72 h",-3.69
same,inhibition,"[11]; at 0.5 µM, stronger effect = higher value",-17.1% (inactive) and 84.7% (active)
same,inhibition,"[11]; measured here: combination with BGB IC20, at 0.005 µM",-19% and -26.8%
same,inhibition,"[11]; measured here: combination with BGB IC40, at 0.005 µM",-13.4% and -10.7%
same,inhibition,"[11]; measured here: combination with BGB IC40, at 0.05 µM",-8.69% and -6.92%
same,inhibition,"[11]; measured here: combination with cisplatin, at 0.5 µM, stronger effect = higher value",-32.9% and 119%
same,inhibition,"[11]; measured here: combination with cisplatin, at 5 µM, stronger effect = higher value",120% and 126%
same,inhibition,"[12]; BGB combo, at 5 µM",99.9% and 99.7%
same,inhibition,[12]; at 0.5 µM,98.9% (active) and 93.4% (active)
same,inhibition,"[12]; cisplatin combo, at 5 µM",99.9%
same,inhibition,"[12]; measured here: with BGB IC20 combination, at 0.5 µM",97.8% and 90.5%
same,inhibition,"[12]; measured here: with cisplatin IC20 combination, at 0.5 µM",99.5% and 96.1%
same,inhibition,"[12]; single agent, at 5 µM",99.9%
same,inhibition,"[13]; BGB IC20 combo, at 0.005 µM",85.9% and 87.2%
same,inhibition,"[13]; BGB IC40 combo, at 0.005 µM",93.2% and 94%
same,inhibition,"[13]; BGB IC40 combo, at 0.05 µM",101%
same,inhibition,[13]; at 0.5 µM,-8.74% (inactive) and -32% (inactive)
same,inhibition,"[13]; cisplatin combo, at 0.05 µM",101%
same,inhibition,"[13]; cisplatin combo, at 0.5 µM",10.9% and -33%
same,inhibition,"[13]; cisplatin combo, at 5 µM",21.2% and -18.3%
same,inhibition,"[13]; measured here: 5 uM single agent, at 5 µM",1.99% and 3.43%
same,inhibition,[14]; at 0.5 µM,99.5% (active) and 95.4% (active)
same,inhibition,"[14]; measured here: with BGB IC20, at 0.5 µM",99.5% and 93.3%
same,inhibition,"[14]; measured here: with BGB IC20, at 5 µM",99.8% and 99.9%
same,inhibition,"[14]; measured here: with cisplatin IC20, at 0.5 µM",99.9%
same,inhibition,"[14]; measured here: with cisplatin IC20, at 5 µM",100% and 99.9%
same,inhibition,"[14]; single agent, at 5 µM",99.9%
same,inhibition,[15]; at 0.5 µM,55.1% (inactive) and 39.3% (inactive)
same,inhibition,"[15]; measured here: BGB combination, at 0.5 µM",45.2% and 33.3%
same,inhibition,"[15]; measured here: BGB combination, at 5 µM",89.9% and 80.2%
same,inhibition,"[15]; measured here: cisplatin combination, at 0.5 µM",50.8% and 33.9%
same,inhibition,"[15]; measured here: cisplatin combination, at 5 µM",91.2% and 86.1%
same,inhibition,[16]; at 0.5 µM,84.3% (active) and 90.7% (active)
same,inhibition,"[16]; cisplatin combination, at 0.5 µM",99.6% and 101%
same,inhibition,"[16]; cisplatin combination, at 5 µM",102% and 106%
same,inhibition,"[16]; measured here: BGB IC40 combination 0.05 uM, at 0.05 µM",55.4% and 3.88%
same,inhibition,"[16]; single agent, at 5 µM",109% and 106%
same,inhibition,[17]; at 0.5 µM,90.3% (active) and 89.8% (active)
same,inhibition,"[17]; cisplatin combo, at 5 µM",97.3% and 101%
same,inhibition,"[17]; measured here: BGB IC40 combination, at 0.05 µM",42.1% and 41.3%
same,inhibition,"[17]; measured here: combination with cisplatin, at 0.5 µM",91.8% and 91.3%
same,inhibition,"[17]; single agent, at 5 µM",98.7% and 99.3%
CC(C)(N)C(=O)N[C@H](COCc1ccccc1)C(=O)N1CCC2(CC1)CN(S(C)(=O)=O)c1ccccc12,outcome,[1],inactive
same,outcome,[2],inactive
same,outcome,[3],inactive
same,outcome,[4],inactive
same,outcome,[5],inactive
same,outcome,[6],inactive
same,outcome,[7],inactive
same,outcome,[8],inactive
O=C(O)c1ccc(O)c2ncc(N3CCOCC3)cc12,outcome,[1],inactive
same,AC50,[2],26400 nM (active)
same,outcome,[3],inactive
same,AC50,[18],23500 nM (active)
same,AC50,[6],26400 nM (active)
same,AC50,[7],23500 nM (active)
same,outcome,[8],inactive
C[N+](C)([O-])CCNc1ccc(NCC[N+](C)(C)[O-])c2c1C(=O)c1c(O)ccc(O)c1C2=O,AC50,[1],9340 nM (active)
same,outcome,[2],inactive
same,outcome,[3],inactive
same,outcome,[18],inactive
same,outcome,[6],inactive
same,IC50,[8],1.32 nM (active)
